Experimental data taken from PubChem BioAssay (NCI).
About 83,000 compounds went through this panel and 20% of them were active in at least one assay; those are over-represented in the sample as a whole.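 Percent growth is the endpoint: 0 to 100 indicates growth inhibition (40 means 60% inhibition), 0 means no net growth, and negative values indicate cell death.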 A number with no mark means an inactive call. The source made the active and inactive calls. How the source made its calls: active means growth percent below 10; inactive means the rest.

Tests used:
Experiment in all cases: NCI-60 one-dose screen, 48 h (100 = growth as untreated, 0 = no growth, -100 = all killed)
Details in all cases: 10 µM unless noted
NCI-H23 lung = tested on: NCI-H23 lung
NCI-H226 lung = tested on: NCI-H226 lung
NCI-H322M lung = tested on: NCI-H322M lung
HOP-62 NSCLC = tested on: HOP-62 NSCLC
NCI-H460 lung = tested on: NCI-H460 lung
HOP-92 NSCLC = tested on: HOP-92 NSCLC
NCI-H522 lung = tested on: NCI-H522 lung
A549/ATCC NSCLC = tested on: A549/ATCC NSCLC
786-0 renal = tested on: 786-0 renal
COLO 205 colon = tested on: COLO 205 colon

Compound	growth (NCI-H23 lung) [%]	growth (NCI-H226 lung) [%]	growth (NCI-H322M lung) [%]	growth (HOP-62 NSCLC) [%]	growth (NCI-H460 lung) [%]	growth (HOP-92 NSCLC) [%]	growth (NCI-H522 lung)	growth (A549/ATCC NSCLC) [%]	growth (786-0 renal) [%]	growth (COLO 205 colon) [%]
COc1cc(OC)c(NC(=O)C(Sc2nc(C)cc(C)c2C#N)c2ccccc2)cc1Cl (stereo not given)	96.6	102	106	65.5	110	80.9	82.1%	92.6	73.6	104
O=C1CSc2ccccc2N1	99.8	111	109	101	107	83.9	104%	96.5	117	108
CCN(C(C)=O)c1ccc([N+](=O)[O-])cc1	101	99.3	103	95.4	104	98.7	104%	91.8	102	110
O=C(O)CC1=CCCCC1	98.9	103	98.7	98.3	106	82.8	101%	98.5	95.2	108
C1CCc2onc(-c3noc4c3CCCCC4)c2CC1	110	123	102	101	140	93.6	95.8%	102	103	118
Cc1ccc(C)c(CN(C)C)c1O	102	97.6	108	97.4	102	88.1	111%	106	107	113
CCOP(=O)(OCC)/C(=C\N1C(=O)CC(=O)NC1=S)C(=O)OC	97.9	95.7	107	88	103	107	104%	99.7	108	99.5
CCOC(=O)/C(O)=C(\C=N\C(=S)Nc1ccc(Cl)c(Cl)c1)C(=O)OCC	87.3	75.2	106	94.3	106	95.5	71.4%	101	115	92.9
c1ccc(Nc2ccccn2)nc1	95.9	89	100	95.9	96.5	95.8	88.2%	109	97.6	104
C=CCC(OC(C)=O)c1ccc(C(C)C)cc1 (stereo not given)	108	106	120	109	106	86.7	86.6%	92.3	108	122
Cc1ccc([N+](=O)[O-])c(C)n1	108	106	101	106	112	84.2	98.9%	105	114	111
Cc1ccc(N)c(S(=O)(=O)O)c1	98.6	103	93.8	85.8	104	112	156%	125	101	106
C=C1C(=O)C2CCN1CC2	102	101	99.5	101	104	104	-53.8% (active)	97	96.2	102
C1=NCCc2ccccc21	93.8	85.8	105	89.4	103	92.1	114%	98.5	103	101
COC(=O)Cc1cc(COC(C)=O)ccc1C	104	107	110	110	109	79	99.2%	99.1	100	120
